For 37 molecules, growth results are on record in PubChem BioAssay (NCI).

The structures appear in SMILES notation. This is part of a sample that, as a whole, favours compounds with a hit. Of some 83,000 tested, about 20% had one in any assay.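 Cell lines were cultured in 96-well plates, exposed to a single compound concentration, and assessed for percent growth 48 hours later.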 Calls of active or inactive are those of the source. Rule for the calls: active = growth percent below 10; inactive = the rest.

The assay has as its system K-562 leukemia. Briefly: NCI-60 one-dose screen, 48 h (100 = growth as untreated, 0 = no growth, -100 = all killed). Particulars: 10 µM unless noted.
In the case of `CC(=O)O[C@H]1CC[C@@]2(C)C(=CC[C@H]3[C@@H]4C[C@@H](N5CC5)[C@H](C(C)=O)[C@@]4(C)CC[C@@H]32)C1`, the growth is 72.4% (inactive).
The value for `CC(=O)O[C@H]1C(=O)[C@@]2(C)[C@H]([C@H](OC(=O)c3ccccc3)[C@]3(O)C[C@H](OC(=O)[C@H](OC(=O)OC[C@H]4COC(C)(C)O4)[C@@H](NC(=O)c4ccccc4)c4ccccc4)C(C)=C1C3(C)C)[C@]1(OC(C)=O)CO[C@@H]1C[C@@H]2O` was 11.6% (inactive); that for `COC(=O)N[C@H]1CCc2c(Br)c(OC)c(OC)c(OC)c2-c2ccc(SC)c(=O)cc21` was 6.78% (active); that for `CC[C@H](C)[C@H](NC(=O)c1ccccn1)C(=O)N(C)[C@H](C[C@@H](OC(C)=O)c1nc(C(=O)N[C@@H](Cc2ccccc2)C[C@H](C)C(=O)OC)cs1)C(C)C` was 10.8% (inactive).
Consider `Cc1cc(N(CCCl)CCCl)ccc1C=Nc1ccc(-c2csc(Cc3ccccc3)n2)cc1`, for which the growth is 56.8% (inactive).
The value for `COC(=O)[C@]12CCC(C)(C)C[C@H]1[C@H]1C(=O)C[C@@H]3[C@@]4(C)C[C@@]5(CC(C)(C)[C@@H]4CC[C@@]3(C)[C@]1(C)CC2)OO[C@@](C)(C(F)(F)F)O5` was 88.3% (inactive).
The value for `CN1CCC(c2c[nH]c3ccccc23)C1` (configuration not stated) was 109% (inactive); that for `CCC[CH2][Sn]([CH2]CCC)([CH2]CCC)[O]c1ccc(Cl)cc1Cl` was -65% (active); that for `COC(=O)[C@H](C[C@H](Cc1ccccc1)NC(=O)c1csc([C@@H](C[C@H](C(C)C)N(C)C(=O)[C@@H](NC(=O)[C@H]2CCCCN2C)C(C)C)OC(C)=O)n1)NC(=O)OCc1ccccc1` was 5.76% [8.5 µM] (active).
`C[n+]1c(/C=C/c2ccc(N(CCCl)CCCl)cc2)sc2ccccc21`: the growth was 15.3% (inactive).
The value for `CC[C@H](C)[C@H](NC(=O)C12C3C4C1C1C2C3C41NC(C)=O)C(=O)N(C)[C@H](C[C@@H](OC(C)=O)c1nc(C(=O)N[C@@H](Cc2ccccc2)C[C@H](C)C(=O)OC)cs1)C(C)C` (some centres not stated) was 8.82% (active).
Turning to `CCCCCN(CCCCC)CC(O)c1cc(Cl)ccc1OC` (configuration not stated), the growth is 14.8% (inactive).
The value for `C#Cc1ccc2c(c1)C(c1ccccc1)=NCC(=O)N2C` was 15.6% (inactive); that for `CCOC(=O)CCN(C)C1=Nc2ccc(Cl)cc2C(c2ccccc2)=[N+]([O-])C1` was 96.8% (inactive); that for `COC(=O)[C@@H](C)C[C@H](Cc1ccccc1)NC(=O)c1csc([C@@H](C[C@H](C(C)C)N(C)C(=O)[C@@H](NC(=O)CN(C)C)C2CC2)OC(C)=O)n1` was 9.12% (active).
Then `COc1cc2c(c(OC)c1OC)-c1ccc([O-])c(=O)cc1[C@@H](NC(C)=O)CC2.COc1cc2c(c(OC)c1OC)-c1ccc([O-])c(=O)cc1[C@@H](NC(C)=O)CC2.[Cu+2]`, with 2.76% (active).
The value for `COc1ccc(/C=C\c2cc(OC)c(OC)c(OC)c2)c(NS(=O)(=O)c2ccc(C)cc2)c1O` was 17.6% (inactive); that for `C=C(C)[C@@]12OC3(/C=C/C=C/CCCCC)O[C@@H]1[C@@H]1[C@@H]4O[C@]4(CO)[C@@H](O)[C@]4(O)C(=O)C(C)=C[C@H]4[C@@]1(O3)[C@H](C)[C@H]2OC(=O)c1ccccc1` was 24.9% (inactive).
As to `CC(C)CCC1(CCCl)C(=O)NC(=O)NC1=O`, the growth is 116% (inactive).
`C[C@@]1(CCCCCCCCCc2ccc(O)cc2)C[C@]2(C)OC(=O)C[C@@H]2OO1`: the growth is 70% (inactive).
Then `COC(=O)[C@@H](C)C[C@H](Cc1ccccc1)NC(=O)c1nc([C@@H](C[C@H](C(C)C)N(C)C(=O)[C@@H](NC(=O)[C@H]2CCCN2C)C(C)C)OC(C)=O)sc1C`, with 9.29% (active); and `CCOP(=O)(NC[C@H]1O[C@](O)(CO)[C@@H](O)[C@@H]1O)OCC`, with 97.5% (inactive).
Consider `O=C1CN=C(c2ccc(Cl)cc2)c2sccc2N1`, for which the growth was 88.1% (inactive).
Regarding `COP(=O)(OC)C(O)c1ccc(Cl)cc1` (configuration not stated), the growth was 117% (inactive).
The value for `CNC(=O)Oc1ccc(N(C)C)cc1C(C)C` was 129% (inactive); that for `CO[C@H](C(=O)O)[C@@H]1Cc2cc3cc(OC4CC(OC5CC(O)C(O)C(C)O5)C(O)C(C)O4)c(C)c(O)c3c(O)c2C(=O)[C@H]1OC1CC(OC2CC(OC3CC(C)(O)C(O)C(C)O3)C(O)C(C)O2)C(O)C(C)O1` (some centres not stated) was 11.8% (inactive); that for `CCOC(=O)N[C@H]1CCc2c(Br)c(OC)c(OC)c(OC)c2-c2ccc(SC)c(=O)cc21` was 5.89% (active).
Then `Cc1cnc(/C=C/C(=O)O)cc1-c1cc2c(cc1C)C(C)(C)CCC2(C)C`, with 109% (inactive); and `CC1=C(CNO)C2=C(C)C3(CC3)[C@@](C)(O)C(=O)C2=C1`, with 88.4% (inactive).
In the case of `CC12CC=CCC1CCC1C2CCC2(C)C(c3ccc(=O)oc3)CCC12O` (configuration not stated), the growth is 3.02% (active).
Consider `Fc1c[c-]c(-c2ccccn2)c(F)c1.[CH3-].[Pt+2].c1ccc([PH+](c2ccccc2)c2ccccn2)cc1`, for which the growth is 4.86% (active).
Then `CN[C@@]1(c2ccccc2Cl)CCCC[C@@H]1NCC1CCCO1` (some centres not stated), with 100% (inactive); and `CC(C)=CC1C(C(=O)OCc2cccc(Oc3ccccc3)c2)C1(C)C` (configuration not stated), with 92.6% (inactive).
Regarding `CCCCCCCC[n+]1ccc2ccccc2c1`, the growth is 22.6% (inactive).
On to `COC(=O)[C@@H](C)C[C@H](Cc1ccccc1)NC(=O)c1csc([C@@H](C[C@H](C(C)C)N(C)C(=O)C2(NC(=O)[C@H]3CCCCN3C)CC2)OC(C)=O)n1`, for which the growth is 3.8% (active).
Then `CC(=O)c1ccc(C(=O)NCC2CCC3(CC2)OOC2(CCCCC2)OO3)cc1`, with 56.2% (inactive); and `COC(=O)[C@@H](C[C@H](Cc1ccccc1)NC(=O)c1csc([C@@H](C[C@H](C(C)C)N(C)C(=O)[C@@H](NC(=O)[C@H]2CCCCN2C)C(C)C)OC(C)=O)n1)NC(=O)OCc1ccccc1`, with 2.99% [9.5 µM] (active).
